This excerpt belongs to a sample that is enriched for the strongest signals.
How the values were obtained:
Experiment in all cases: glycan array binding signal (z-score within array); higher = stronger binding
Conditions in all cases: glycan notation: IUPAC condensed, linker removed
[1] = target: GalNAc(b1-4)Gal(b1-4)Glc
Procedure, shortened: (§1)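 Glycan array data came from 3228 arrays in the Consortium for Functional Glycomics database, and only arrays with an available protein sequence were kept. Glycan names were put into IUPAC-condensed notation, and columns mapping to the same glycan were averaged. The binding signal is a within-array Z-score, averaged across arrays of one protein sequence run at different concentrations or buffers and across linkers. A negative Z-score can be read as non-binding.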

[2] = target: GalNAc(b1-4)GlcNAc
Procedure, shortened: as §1

[3] = target: GalNAc(b1-4)GlcNAc(b1-3)GalNAc(b1-4)GlcNAc
Procedure, shortened: as §1

[4] = target: GlcNAc(b1-2)Man(a1-3)[GlcNAc(b1-2)Man(a1-6)]Man(b1-4)GlcNAc(b1-4)[Fuc(a1-6)]GlcNAc
Procedure, shortened: as §1

[5] = target: GlcNAc(b1-2)[GlcNAc(b1-6)]Man(a1-6)[GlcNAc(b1-2)Man(a1-3)]Man(b1-4)GlcNAc(b1-4)[Fuc(a1-6)]GlcNAc
Procedure, shortened: as §1

[6] = target: GlcNAc(b1-3)Gal(b1-4)GlcNAc(b1-2)[GlcNAc(b1-3)Gal(b1-4)GlcNAc(b1-6)]Man(a1-6)[GlcNAc(b1-3)Gal(b1-4)GlcNAc(b1-2)Man(a1-3)]Man(b1-4)GlcNAc(b1-4)GlcNAc
Procedure, shortened: as §1

[7] = target: GlcNAc(b1-3)Gal(b1-4)GlcNAc(b1-3)Gal(b1-4)GlcNAc(b1-2)Man(a1-3)[GlcNAc(b1-3)Gal(b1-4)GlcNAc(b1-3)Gal(b1-4)GlcNAc(b1-2)Man(a1-6)]Man(b1-4)GlcNAc(b1-4)GlcNAc
Procedure, shortened: as §1

[8] = target: GlcNAc(b1-3)Gal(b1-4)GlcNAc(b1-3)Gal(b1-4)GlcNAc(b1-3)Gal(b1-4)GlcNAc(b1-3)Gal(b1-4)GlcNAc(b1-2)[GlcNAc(b1-3)Gal(b1-4)GlcNAc(b1-3)Gal(b1-4)GlcNAc(b1-3)Gal(b1-4)GlcNAc(b1-3)Gal(b1-4)GlcNAc(b1-6)]Man(a1-6)[GlcNAc(b1-3)Gal(b1-4)GlcNAc(b1-3)Gal(b1-4)GlcNAc(b1-3)Gal(b1-4)GlcNAc(b1-3)Gal(b1-4)GlcNAc(b1-2)Man(a1-3)]Man(b1-4)GlcNAc(b1-4)[Fuc(a1-6)]GlcNAc
Procedure, shortened: as §1

[9] = target: GlcNAc(b1-6)GalNAc
Procedure, shortened: as §1

[10] = target: Neu5Ac(a2-3)Gal(b1-3)GlcNAc(b1-2)Man(a1-3)[Neu5Ac(a2-3)Gal(b1-3)GlcNAc(b1-2)Man(a1-6)]Man(b1-4)GlcNAc(b1-4)GlcNAc
Procedure, shortened: as §1

[11] = target: Neu5Ac(a2-3)Gal(b1-3)[Fuc(a1-4)]GlcNAc(b1-3)Gal(b1-3)[Fuc(a1-4)]GlcNAc
Procedure, shortened: as §1

[12] = target: Neu5Ac(a2-3)Gal(b1-4)GlcNAc(b1-2)Man(a1-3)[Neu5Ac(a2-3)Gal(b1-4)GlcNAc(b1-2)Man(a1-6)]Man(b1-4)GlcNAc(b1-4)[Fuc(a1-6)]GlcNAc
Procedure, shortened: as §1

[13] = target: Neu5Ac(a2-3)Gal(b1-4)GlcNAc(b1-2)[Neu5Ac(a2-3)Gal(b1-4)GlcNAc(b1-6)]Man(a1-6)[Neu5Ac(a2-3)Gal(b1-4)GlcNAc(b1-2)Man(a1-3)][GlcNAc(b1-4)]Man(b1-4)GlcNAc(b1-4)GlcNAc
Procedure, shortened: as §1

[14] = target: Neu5Ac(a2-3)Gal(b1-4)[Fuc(a1-3)]GlcNAc(b1-3)Gal
Procedure, shortened: as §1

[15] = target: Neu5Ac(a2-3)Gal(b1-4)[Fuc(a1-3)]GlcNAc6S
Procedure, shortened: as §1

[16] = target: Neu5Ac(a2-3)[GalNAc(b1-4)]Gal(b1-4)GlcNAc
Procedure, shortened: as §1

[17] = target: Neu5Ac(a2-6)Gal
Procedure, shortened: as §1

[18] = target: Neu5Ac(a2-6)Gal(b1-4)GlcNAc(b1-2)Man(a1-3)[Neu5Ac(a2-3)Gal(b1-4)GlcNAc(b1-2)Man(a1-6)]Man(b1-4)GlcNAc(b1-4)GlcNAc
Procedure, shortened: as §1

[19] = target: Neu5Ac(a2-6)Gal(b1-4)GlcNAc(b1-2)Man(a1-6)[Gal(b1-4)GlcNAc(b1-2)Man(a1-3)]Man(b1-4)GlcNAc(b1-4)GlcNAc
Procedure, shortened: as §1

[20] = target: Neu5Ac(a2-6)Gal(b1-4)GlcNAc(b1-3)Gal(b1-4)GlcNAc(b1-3)Gal(b1-4)GlcNAc(b1-2)Man(a1-3)[Neu5Ac(a2-6)Gal(b1-4)GlcNAc(b1-3)Gal(b1-4)GlcNAc(b1-3)Gal(b1-4)GlcNAc(b1-2)Man(a1-6)]GalNAc
Procedure, shortened: as §1

[21] = target: Neu5Ac(a2-6)Gal(b1-4)GlcNAc(b1-6)GalNAc
Procedure, shortened: as §1

[22] = target: Neu5Ac(a2-8)Neu5Ac(a2-3)Gal(b1-3)GalNAc(b1-4)[Neu5Ac(a2-3)]Gal(b1-4)Glc
Procedure, shortened: as §1

[23] = target: Neu5Ac(a2-8)Neu5Ac(a2-3)Gal(b1-4)GlcNAc
Procedure, shortened: as §1

[24] = target: Neu5Ac(a2-8)Neu5Ac(a2-3)[Gal(b1-3)GalNAc(b1-4)]Gal(b1-4)Glc
Procedure, shortened: as §1

[25] = target: Neu5Gc(a2-3)Gal(b1-4)[Fuc(a1-3)]GlcNAc
Procedure, shortened: as §1

[26] = target: Neu5Gc(a2-8)Neu5Gc(a2-3)Gal(b1-4)GlcNAc(b1-3)Gal(b1-4)GlcNAc
Procedure, shortened: as §1

B1: Erv46-EDTA (Saccharomyces cerevisiae), P39727 (protein)
chain: MKFLVNVALVFMVVYISYIYAAAPEHHHHHHDYDIPTTENLYFQGAMDSVVTRPQLVVDRDRHAKLELNMDVTFPSMPCDLVNLDIMDDSGEMQLDILDAGFTMSRLNSEGRPVGDATELHVGGNGDGTAPVNNDPNYCGPCYGAKDQSQNENLAQEEKVCCQDCDAVRSAYLEAGWAFFDGKNIEQCEREGYVSKINEHLNEGCRIKGSAQINRIQGNLHFAPGKPYQNAYGHFHDTSLYDKTSNLNFNHIINHLSFGKPIQSHSKLLGNDKRHGGAVVATSPLDGRQVFPDRNTHFHQFSYFAKIVPTRYEYLDNVVIETAQFSATFHSRPLAGGRDKDHPNTLHVRGGIPGMFVFFEMSPLKVINKEQ
glycan array binding signal (z-score) [1]: -0.674 | glycan array binding signal (z-score) [2]: 0.697 | glycan array binding signal (z-score) [3]: -0.443 | glycan array binding signal (z-score) [4]: 6.37 | glycan array binding signal (z-score) [5]: 1.14 | glycan array binding signal (z-score) [6]: 2.9 | glycan array binding signal (z-score) [7]: 3.36 | glycan array binding signal (z-score) [8]: 0.589 | glycan array binding signal (z-score) [9]: -0.565 | glycan array binding signal (z-score) [10]: 1.06 | glycan array binding signal (z-score) [11]: -0.483 | glycan array binding signal (z-score) [12]: 0.11 | glycan array binding signal (z-score) [13]: -0.335 | glycan array binding signal (z-score) [14]: -0.531 | glycan array binding signal (z-score) [15]: -0.585 | glycan array binding signal (z-score) [16]: 0.122 | glycan array binding signal (z-score) [17]: -0.121 | glycan array binding signal (z-score) [18]: -0.318 | glycan array binding signal (z-score) [19]: -0.053 | glycan array binding signal (z-score) [20]: 3.54 | glycan array binding signal (z-score) [21]: -0.855 | glycan array binding signal (z-score) [22]: -0.029 | glycan array binding signal (z-score) [23]: -0.501 | glycan array binding signal (z-score) [24]: -0.605 | glycan array binding signal (z-score) [25]: 0.625 | glycan array binding signal (z-score) [26]: -0.449

From the supplement of paper PMC8728848
